{
  "source": "the supplement of paper PMC8728848",
  "assay_in_all_cases": "glycan array binding signal (z-score within array); higher = stronger binding",
  "conditions_in_all_cases": "glycan notation: IUPAC condensed, linker removed",
  "key": {"[1]": {"biological_target": "GalNAc(b1-4)GlcNAc(b1-2)Man(a1-3)[GalNAc(b1-4)GlcNAc(b1-2)Man(a1-6)]Man(b1-4)GlcNAc(b1-4)GlcNAc", "summary_of_the_method": "(§1)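 The binding signal is a Z-score computed within each array and averaged over linkers. Arrays of the same protein sequence at different concentrations or buffers were also averaged together. Data originate from 3228 arrays in the Consortium for Functional Glycomics database, kept only where the protein sequence was available.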"}, "[2]": {"biological_target": "GlcNAc(b1-2)Man(a1-3)[GlcNAc(b1-4)][GlcNAc(b1-2)Man(a1-6)]Man(b1-4)GlcNAc(b1-4)GlcNAc", "summary_of_the_method": "as §1"}, "[3]": {"biological_target": "GlcNAc(b1-3)Gal(b1-4)Glc", "summary_of_the_method": "as §1"}, "[4]": {"biological_target": "GlcNAc(b1-3)Gal(b1-4)GlcNAc", "summary_of_the_method": "as §1"}, "[5]": {"biological_target": "GlcNAc(b1-3)Gal(b1-4)GlcNAc(b1-2)Man(a1-3)[GlcNAc(b1-3)Gal(b1-4)GlcNAc(b1-2)Man(a1-6)]Man(b1-4)GlcNAc(b1-4)GlcNAc", "summary_of_the_method": "as §1"}, "[6]": {"biological_target": "GlcNAc(b1-3)Gal(b1-4)GlcNAc(b1-3)Gal(b1-4)GlcNAc(b1-2)Man(a1-3)[GlcNAc(b1-3)Gal(b1-4)GlcNAc(b1-3)Gal(b1-4)GlcNAc(b1-2)Man(a1-6)]Man(b1-4)GlcNAc(b1-4)GlcNAc", "summary_of_the_method": "as §1"}, "[7]": {"biological_target": "GlcNAc(b1-3)Gal(b1-4)GlcNAc(b1-6)[GlcNAc(b1-3)Gal(b1-3)]GalNAc", "summary_of_the_method": "as §1"}, "[8]": {"biological_target": "Man(a1-2)Man(a1-3)[Man(a1-2)Man(a1-6)]Man(a1-6)[Man(a1-2)Man(a1-2)Man(a1-3)]Man", "summary_of_the_method": "as §1"}, "[9]": {"biological_target": "Man(a1-3)[Man(a1-6)]Man(b1-4)GlcNAc(b1-4)[Fuc(a1-6)]GlcNAc", "summary_of_the_method": "as §1"}, "[10]": {"biological_target": "Neu5Ac(a2-3)Gal(b1-3)GlcNAc(b1-2)[Neu5Ac(a2-3)Gal(b1-3)GlcNAc(b1-4)]Man(a1-6)[Neu5Ac(a2-3)Gal(b1-3)GlcNAc(b1-2)Man(a1-3)]Man(b1-4)GlcNAc(b1-4)GlcNAc", "summary_of_the_method": "as §1"}, "[11]": {"biological_target": "Neu5Ac(a2-3)Gal(b1-4)GlcNAc(b1-2)Man", "summary_of_the_method": "as §1"}, "[12]": {"biological_target": "Neu5Ac(a2-3)Gal(b1-4)GlcNAc(b1-3)Gal(b1-4)GlcNAc(b1-2)Man(a1-3)[Neu5Ac(a2-3)Gal(b1-4)GlcNAc(b1-3)Gal(b1-4)GlcNAc(b1-2)Man(a1-6)]Man(b1-4)GlcNAc(b1-4)GlcNAc", "summary_of_the_method": "as §1"}, "[13]": {"biological_target": "Neu5Ac(a2-3)Gal(b1-4)GlcNAc(b1-3)Gal(b1-4)GlcNAc(b1-3)[Neu5Ac(a2-3)Gal(b1-4)GlcNAc(b1-3)Gal(b1-4)GlcNAc(b1-6)]GalNAc", "summary_of_the_method": "as §1"}, "[14]": {"biological_target": "Neu5Ac(a2-3)Gal(b1-4)[Fuc(a1-3)]GlcNAc(b1-2)Man", "summary_of_the_method": "as §1"}, "[15]": {"biological_target": "Neu5Ac(a2-6)Gal(b1-4)GlcNAc(b1-2)Man(a1-3)[GlcNAc(b1-2)Man(a1-6)]Man(b1-4)GlcNAc(b1-4)GlcNAc", "summary_of_the_method": "as §1"}, "[16]": {"biological_target": "Neu5Ac(a2-6)Gal(b1-4)GlcNAc(b1-2)Man(a1-6)Man(b1-4)GlcNAc(b1-4)GlcNAc", "summary_of_the_method": "as §1"}, "[17]": {"biological_target": "Neu5Ac(a2-6)Gal(b1-4)GlcNAc(b1-3)Gal(b1-4)GlcNAc(b1-2)Man(a1-3)[Neu5Ac(a2-6)Gal(b1-4)GlcNAc(b1-3)Gal(b1-4)GlcNAc(b1-2)Man(a1-6)]GalNAc", "summary_of_the_method": "as §1"}, "[18]": {"biological_target": "Neu5Ac(a2-6)Gal(b1-4)GlcNAc(b1-3)Gal(b1-4)GlcNAc(b1-3)[Neu5Ac(a2-6)Gal(b1-4)GlcNAc(b1-3)Gal(b1-4)GlcNAc(b1-6)]GalNAc", "summary_of_the_method": "as §1"}, "[19]": {"biological_target": "Neu5Ac(a2-6)Gal(b1-4)GlcNAc(b1-3)Gal(b1-4)[Fuc(a1-3)]GlcNAc(b1-3)Gal(b1-4)[Fuc(a1-3)]GlcNAc", "summary_of_the_method": "as §1"}, "[20]": {"biological_target": "Neu5Ac(a2-6)GalNAc", "summary_of_the_method": "as §1"}, "[21]": {"biological_target": "Neu5Ac(a2-6)GalNAc(b1-4)GlcNAc6S", "summary_of_the_method": "as §1"}, "[22]": {"biological_target": "Neu5Ac(a2-8)Neu5Ac(a2-3)Gal(b1-4)Glc", "summary_of_the_method": "as §1"}, "[23]": {"biological_target": "Neu5Ac(a2-8)Neu5Ac(a2-8)Neu5Ac(a2-8)Neu5Ac(a2-3)[GalNAc(b1-4)]Gal(b1-4)Glc", "summary_of_the_method": "as §1"}, "[24]": {"biological_target": "Neu5Ac(b2-6)GalNAc", "summary_of_the_method": "as §1"}, "[25]": {"biological_target": "Neu5Ac9Ac(a2-3)Gal(b1-3)GlcNAc", "summary_of_the_method": "as §1"}, "[26]": {"biological_target": "Neu5Gc(a2-6)Gal(b1-4)GlcNAc", "summary_of_the_method": "as §1"}, "[27]": {"biological_target": "Neu5Gc(a2-6)GalNAc", "summary_of_the_method": "as §1"}, "[28]": {"biological_target": "Neu5Gc(a2-8)Neu5Gc(a2-3)Gal(b1-4)GlcNAc", "summary_of_the_method": "as §1"}},
  "note": "Shown is part of a subset that was picked to be rich in the strongest signals.",
  "data": [
    {"binder": "Aap lectin (Staphylococcus epidermidis) (protein) VNLNYSSPFMSLLSMPADSSSNNTKNTIDIPPTTVKGRDNYDFYGRVDIESNPTDLNATNLTRYNYGQPPGTTTAGAVQFKNQVSFDKDFDFNIRVANNRQSNTTGADGWGFMFSKKDGDDFLKNGGILREKGTPSAAGFRIDTGYYNNDPLDKIQKQAGQGYRGYGTFVKNDSQGNTSKVGSGTPSTDFLNYADNTTNDLDGKFHGQKLNNVNLKYNASNQTFTATYAGKTWTATLSELGLSPTDSYNFLVTSS", "values": [
      {"measurement": "glycan array binding signal (z-score)", "setting": "[1]", "value": 3.29},
      {"measurement": "glycan array binding signal (z-score)", "setting": "[2]", "value": -0.698},
      {"measurement": "glycan array binding signal (z-score)", "setting": "[3]", "value": 0.941},
      {"measurement": "glycan array binding signal (z-score)", "setting": "[4]", "value": -0.278},
      {"measurement": "glycan array binding signal (z-score)", "setting": "[5]", "value": 0.543},
      {"measurement": "glycan array binding signal (z-score)", "setting": "[6]", "value": 3.83},
      {"measurement": "glycan array binding signal (z-score)", "setting": "[7]", "value": -0.968},
      {"measurement": "glycan array binding signal (z-score)", "setting": "[8]", "value": -0.858},
      {"measurement": "glycan array binding signal (z-score)", "setting": "[9]", "value": -0.887},
      {"measurement": "glycan array binding signal (z-score)", "setting": "[10]", "value": -0.885},
      {"measurement": "glycan array binding signal (z-score)", "setting": "[11]", "value": -0.335},
      {"measurement": "glycan array binding signal (z-score)", "setting": "[12]", "value": -0.87},
      {"measurement": "glycan array binding signal (z-score)", "setting": "[13]", "value": -0.88},
      {"measurement": "glycan array binding signal (z-score)", "setting": "[14]", "value": -0.708},
      {"measurement": "glycan array binding signal (z-score)", "setting": "[15]", "value": -0.88},
      {"measurement": "glycan array binding signal (z-score)", "setting": "[16]", "value": -0.806},
      {"measurement": "glycan array binding signal (z-score)", "setting": "[17]", "value": -0.905},
      {"measurement": "glycan array binding signal (z-score)", "setting": "[18]", "value": 2.93},
      {"measurement": "glycan array binding signal (z-score)", "setting": "[19]", "value": -0.333},
      {"measurement": "glycan array binding signal (z-score)", "setting": "[20]", "value": -0.816},
      {"measurement": "glycan array binding signal (z-score)", "setting": "[21]", "value": -1.16},
      {"measurement": "glycan array binding signal (z-score)", "setting": "[22]", "value": -0.83},
      {"measurement": "glycan array binding signal (z-score)", "setting": "[23]", "value": -0.444},
      {"measurement": "glycan array binding signal (z-score)", "setting": "[24]", "value": -0.527},
      {"measurement": "glycan array binding signal (z-score)", "setting": "[25]", "value": 0.704},
      {"measurement": "glycan array binding signal (z-score)", "setting": "[26]", "value": -0.275},
      {"measurement": "glycan array binding signal (z-score)", "setting": "[27]", "value": -0.523},
      {"measurement": "glycan array binding signal (z-score)", "setting": "[28]", "value": 1.51}
    ]}
  ]
}
